According to publication PMC7862700, “An all-to-all approach to the identification of sequence-specific readers for epigenetic DNA modifications on cytosine”:

The sequences below were run against T1, ETS2 (Homo sapiens, UniProt P15036 1-469) (assay: DAPPL (digital affinity profiling via proximity ligation, sequencing); 10 mM Tris-HCl pH 7.5, 50 mM NaCl, 1 mM DTT, 4% glycerol, room temperature, 30 min; GST-TFs on glutathione beads, 16-mer random dsDNA library, 0.1% formaldehyde crosslink after washing; high values mean tight binding). Conditions: protein: recombinant; tags: N-terminal GST; dsDNA, one strand shown.
T1 sequence: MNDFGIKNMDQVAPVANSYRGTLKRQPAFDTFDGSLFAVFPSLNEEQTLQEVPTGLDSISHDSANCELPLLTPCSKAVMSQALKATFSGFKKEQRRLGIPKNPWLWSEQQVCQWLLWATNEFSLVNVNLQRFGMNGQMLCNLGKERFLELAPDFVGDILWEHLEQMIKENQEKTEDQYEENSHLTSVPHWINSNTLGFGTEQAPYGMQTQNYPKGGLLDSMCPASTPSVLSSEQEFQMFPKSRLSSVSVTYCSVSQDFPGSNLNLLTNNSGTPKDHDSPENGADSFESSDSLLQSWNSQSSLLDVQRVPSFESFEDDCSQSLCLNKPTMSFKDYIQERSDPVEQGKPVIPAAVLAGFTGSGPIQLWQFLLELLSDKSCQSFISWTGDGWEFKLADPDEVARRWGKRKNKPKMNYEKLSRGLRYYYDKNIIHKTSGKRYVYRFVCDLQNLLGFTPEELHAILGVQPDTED
Summary of the method: (§1)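 Binding signal is given per hexamer as its read frequency for a factor divided by its frequency in the tag-only sample. GST-fused human transcription factors were expressed in yeast, captured on glutathione beads, barcoded with DNA and pooled with that sample, then incubated with 200 nmole of a 16-mer random double-stranded DNA library in Tris/NaCl/DTT/glycerol buffer for 30 min at room temperature. The pools were then washed, crosslinked, proximity-ligated, amplified by PCR and sequenced on an Illumina NextSeq500.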

Row | Sequence | binding signal
1 | TATGAG | 1 fold enrichment (6-mer frequency, TF over GST control)
2 | GACCGG | 1.07 fold enrichment (6-mer frequency, TF over GST control)
3 | GGGTAT | 1.02 fold enrichment (6-mer frequency, TF over GST control)
4 | AACGCA | 1.1 fold enrichment (6-mer frequency, TF over GST control)
5 | CATAGT | 1.03 fold enrichment (6-mer frequency, TF over GST control)
6 | AGCGTC | 1.02 fold enrichment (6-mer frequency, TF over GST control)
7 | GTGCCT | 1.06 fold enrichment (6-mer frequency, TF over GST control)
8 | CCACCG | 1.02 fold enrichment (6-mer frequency, TF over GST control)
9 | ATAGGC | 1.01 fold enrichment (6-mer frequency, TF over GST control)
10 | ATAGGG | 1.01 fold enrichment (6-mer frequency, TF over GST control)
11 | GCCGGA | 1.01 fold enrichment (6-mer frequency, TF over GST control)
12 | GGCTAT | 1.02 fold enrichment (6-mer frequency, TF over GST control)
13 | GGACTT | 1.13 fold enrichment (6-mer frequency, TF over GST control)
14 | AGTCCT | 1.06 fold enrichment (6-mer frequency, TF over GST control)

What follows are sequences tested against T2, SPDEF (Homo sapiens, UniProt O95238 1-335) in the same assay as above. Conditions: protein: recombinant; tags: N-terminal GST; dsDNA, one strand shown.
T2 sequence: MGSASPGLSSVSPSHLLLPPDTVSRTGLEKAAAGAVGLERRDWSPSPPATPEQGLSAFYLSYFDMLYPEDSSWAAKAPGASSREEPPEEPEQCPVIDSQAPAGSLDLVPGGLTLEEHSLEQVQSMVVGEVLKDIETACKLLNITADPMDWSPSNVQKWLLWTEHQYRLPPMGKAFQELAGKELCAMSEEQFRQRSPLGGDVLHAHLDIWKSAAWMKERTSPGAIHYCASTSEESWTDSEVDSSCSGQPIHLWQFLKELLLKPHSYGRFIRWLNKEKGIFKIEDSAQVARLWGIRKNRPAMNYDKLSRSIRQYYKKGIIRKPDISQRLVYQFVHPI
Summary of the method: as §1

Row | Sequence | binding signal
15 | GTCCGG | 1.18 fold enrichment (6-mer frequency, TF over GST control)
16 | TATGAG | 1.01 fold enrichment (6-mer frequency, TF over GST control)
17 | GACCGG | 1.19 fold enrichment (6-mer frequency, TF over GST control)
18 | AACGCA | 1.05 fold enrichment (6-mer frequency, TF over GST control)
19 | ATCCGT | 1.41 fold enrichment (6-mer frequency, TF over GST control)
20 | AGCGTC | 1.08 fold enrichment (6-mer frequency, TF over GST control)
21 | GTGCCT | 1.02 fold enrichment (6-mer frequency, TF over GST control)
22 | CTGTAG | 1.03 fold enrichment (6-mer frequency, TF over GST control)
23 | GTACCA | 1 fold enrichment (6-mer frequency, TF over GST control)
24 | AGTACC | 1.01 fold enrichment (6-mer frequency, TF over GST control)
25 | ATAGGG | 1.01 fold enrichment (6-mer frequency, TF over GST control)
26 | GCCGGA | 1.37 fold enrichment (6-mer frequency, TF over GST control)
27 | GGCTAT | 1.05 fold enrichment (6-mer frequency, TF over GST control)
28 | GGATAC | 1.43 fold enrichment (6-mer frequency, TF over GST control)
29 | GGACTT | 1.08 fold enrichment (6-mer frequency, TF over GST control)
30 | AGTCCT | 1.02 fold enrichment (6-mer frequency, TF over GST control)
31 | GCCCGG | 1.06 fold enrichment (6-mer frequency, TF over GST control)

The sequences below were run against T3, ETV7 (Homo sapiens, UniProt Q9Y603 1-341) in the same assay as above. Conditions: protein: recombinant; tags: N-terminal GST; dsDNA, one strand shown.
T3 sequence: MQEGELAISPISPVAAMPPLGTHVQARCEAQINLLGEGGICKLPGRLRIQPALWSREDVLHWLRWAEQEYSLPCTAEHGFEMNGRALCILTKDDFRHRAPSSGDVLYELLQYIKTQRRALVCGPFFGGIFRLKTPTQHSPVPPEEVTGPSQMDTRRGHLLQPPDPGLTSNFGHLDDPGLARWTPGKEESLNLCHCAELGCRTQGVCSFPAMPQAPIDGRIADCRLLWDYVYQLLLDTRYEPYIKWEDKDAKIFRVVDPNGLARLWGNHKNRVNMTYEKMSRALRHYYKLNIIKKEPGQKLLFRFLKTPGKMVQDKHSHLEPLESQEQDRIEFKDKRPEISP
Summary of the method: as §1

Row | Sequence | binding signal
32 | GACCGG | 1.06 fold enrichment (6-mer frequency, TF over GST control)
33 | GAAACC | 1.04 fold enrichment (6-mer frequency, TF over GST control)
34 | GGGTAT | 1.02 fold enrichment (6-mer frequency, TF over GST control)
35 | GTTGGT | 1.02 fold enrichment (6-mer frequency, TF over GST control)
36 | CGACGG | 1.13 fold enrichment (6-mer frequency, TF over GST control)
37 | CATAGT | 1.11 fold enrichment (6-mer frequency, TF over GST control)
38 | AGCGTC | 1.06 fold enrichment (6-mer frequency, TF over GST control)
39 | CCACCG | 1.06 fold enrichment (6-mer frequency, TF over GST control)
40 | ATAGGC | 1.01 fold enrichment (6-mer frequency, TF over GST control)
41 | GTGCCC | 1.01 fold enrichment (6-mer frequency, TF over GST control)
42 | ATAGGG | 1.09 fold enrichment (6-mer frequency, TF over GST control)
43 | GCCGGA | 1 fold enrichment (6-mer frequency, TF over GST control)
44 | GGCTAT | 1.12 fold enrichment (6-mer frequency, TF over GST control)
45 | TAGGCC | 1.03 fold enrichment (6-mer frequency, TF over GST control)
46 | AAACAG | 1.04 fold enrichment (6-mer frequency, TF over GST control)
47 | GGACTT | 1.13 fold enrichment (6-mer frequency, TF over GST control)
48 | AGTCCT | 1.14 fold enrichment (6-mer frequency, TF over GST control)
49 | GCCCGG | 1.01 fold enrichment (6-mer frequency, TF over GST control)
50 | AGCGGC | 1.01 fold enrichment (6-mer frequency, TF over GST control)
51 | CGAGGT | 1.02 fold enrichment (6-mer frequency, TF over GST control)
